Test results taken from PubChem BioAssay.
Activity calls are given as the source filed them. Rule as the data show it, unless noted: active = inhibition above about 80%; inactive = the rest.

How the values were obtained:
[1] = target: Mitogen-activated protein kinase 7 (Homo sapiens) (UniProt Q13164); assay: Gal4-ERK5 driven luciferase induction – cell-based, HTS, primary screen (AID 1508626;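 active = luciferase signal above three times the same-plate solvent-only control wells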;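 also: luciferase driven by Gal4-ERK5 fusion binding five Gal4 sites before minimal TATA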); conditions: HeLa Gal4-ERK5 transactivation, 18 h, at 5 µM, stronger effect = higher value
Sequence of Mitogen-activated protein kinase 7 (Homo sapiens) (Q13164 whole entry, looked up, the tested form may be a part): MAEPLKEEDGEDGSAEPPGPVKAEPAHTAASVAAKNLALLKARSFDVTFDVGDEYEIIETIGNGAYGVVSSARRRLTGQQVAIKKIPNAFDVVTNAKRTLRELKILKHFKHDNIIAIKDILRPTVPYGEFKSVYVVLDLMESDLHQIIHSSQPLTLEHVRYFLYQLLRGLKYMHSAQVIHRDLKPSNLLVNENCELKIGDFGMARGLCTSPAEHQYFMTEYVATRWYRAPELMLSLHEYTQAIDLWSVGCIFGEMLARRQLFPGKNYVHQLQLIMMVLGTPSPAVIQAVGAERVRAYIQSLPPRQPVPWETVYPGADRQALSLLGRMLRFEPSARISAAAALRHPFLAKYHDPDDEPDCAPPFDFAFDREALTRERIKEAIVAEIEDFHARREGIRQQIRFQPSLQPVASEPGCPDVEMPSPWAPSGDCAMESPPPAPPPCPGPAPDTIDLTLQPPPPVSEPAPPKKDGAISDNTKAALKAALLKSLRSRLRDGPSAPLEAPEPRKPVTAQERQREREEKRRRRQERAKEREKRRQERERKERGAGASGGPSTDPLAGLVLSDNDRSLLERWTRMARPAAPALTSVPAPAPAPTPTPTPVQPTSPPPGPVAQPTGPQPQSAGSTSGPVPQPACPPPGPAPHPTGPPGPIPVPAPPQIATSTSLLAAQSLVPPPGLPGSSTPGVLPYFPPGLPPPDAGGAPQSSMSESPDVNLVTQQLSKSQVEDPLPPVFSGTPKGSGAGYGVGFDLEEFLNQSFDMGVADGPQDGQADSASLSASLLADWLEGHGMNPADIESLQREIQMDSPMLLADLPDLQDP

[2] = target: NAD(+) hydrolase SARM1 (Homo sapiens) (UniProt Q6SZW1); assay: blocking NAD cleavage by SARM1 SAM-TIR – cell lysate, NAD-Glo luminescence (AID 1508614;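 active = compound whose remaining NAD level is above about 45 nM, limit read from the data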;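 also: higher remaining NAD means stronger inhibition of SARM1 NADase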); conditions: SAM-TIR HEK293T lysate NADase, at 1 µM, stronger effect = higher value
Sequence of NAD(+) hydrolase SARM1 (Homo sapiens) (Q6SZW1 whole entry, looked up): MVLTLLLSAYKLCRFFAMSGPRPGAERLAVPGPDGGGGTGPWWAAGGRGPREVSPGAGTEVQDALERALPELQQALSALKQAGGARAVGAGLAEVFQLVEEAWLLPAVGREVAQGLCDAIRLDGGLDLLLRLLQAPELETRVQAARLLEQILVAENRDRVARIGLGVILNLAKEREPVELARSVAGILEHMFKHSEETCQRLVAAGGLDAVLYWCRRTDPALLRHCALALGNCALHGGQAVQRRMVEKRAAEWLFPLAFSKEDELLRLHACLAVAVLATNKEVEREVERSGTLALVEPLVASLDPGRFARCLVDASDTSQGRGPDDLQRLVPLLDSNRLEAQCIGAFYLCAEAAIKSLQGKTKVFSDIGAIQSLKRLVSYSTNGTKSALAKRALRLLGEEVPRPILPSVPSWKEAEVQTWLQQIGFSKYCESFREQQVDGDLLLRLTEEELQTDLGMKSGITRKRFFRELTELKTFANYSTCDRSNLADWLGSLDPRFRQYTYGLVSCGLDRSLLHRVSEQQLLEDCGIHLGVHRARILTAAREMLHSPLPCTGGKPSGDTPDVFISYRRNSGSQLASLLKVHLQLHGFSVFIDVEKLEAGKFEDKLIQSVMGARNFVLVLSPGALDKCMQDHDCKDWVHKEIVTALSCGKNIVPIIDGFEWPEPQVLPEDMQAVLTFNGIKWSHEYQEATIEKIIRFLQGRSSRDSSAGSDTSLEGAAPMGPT

[3] = growth inhibition, single agent or in combination, cell-based, chromothripsis tumors, cisplatin or BGB combos (AID 1671449); conditions: LFS_MB_P medulloblastoma cells;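 also: cells exposed for 96 hours; 0% = vehicle DMSO and 100% = killing by high DMSO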
[4] = growth inhibition, single agent and combos, cell-based, chromothripsis tumors, cisplatin or BGB combos (AID 1671450); conditions: HDN33 neuroblastoma cells, stronger effect = higher value;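 also: cells exposed to compound for four days; 0% = vehicle DMSO and 100% = cell killing by high DMSO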
[5] = growth inhibition, single agents and combos, ICB984, cell-based, cisplatin or BGB combos, synergistic combos for chromothripsis tumors (AID 1671451; call rule not given here;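 also: cells exposed for 96 hours before readout; 0% = vehicle DMSO and 100% = killing by high DMSO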); conditions: ICB984 medulloblastoma cells, drug combinations, stronger effect = higher value
[6] = growth inhibition, single agents and combos, LFS_MB_1R, cell-based, cisplatin or BGB combos, synergistic combos for chromothripsis tumors (AID 1671452); conditions: LFS_MB_1R medulloblastoma cells, stronger effect = higher value;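 also: cells exposed for 96 hours before readout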
[7] = growth inhibition, single agents and combos, HTB85, cell-based, BGB or cisplatin IC20 combos, synergistic combos for chromothripsis tumors (AID 1671453); conditions: HTB85 osteosarcoma cells, drug combinations, stronger effect = higher value;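 also: cells exposed for 96 hours before readout; 0% = vehicle DMSO and 100% = high DMSO killing control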
[8] = growth inhibition, single agents and combos, CRL2098, cell-based, BGB or cisplatin IC20 combos, synergistic combos for chromothripsis tumors (AID 1671454); conditions: CRL2098 osteosarcoma cells, drug combinations, stronger effect = higher value;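 also: cells exposed for 96 h before readout; 0% = vehicle DMSO and 100% = killing by high DMSO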
[9] = growth inhibition, single agents and combos, HD-MB03, cell-based, BGB or cisplatin IC20 combos, synergistic combos for chromothripsis tumors (AID 1671455; in the data active = inhibition above about 83%;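 also: 0% = vehicle DMSO and 100% = high DMSO as cytotoxic control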); conditions: HD-MB03 medulloblastoma cells, stronger effect = higher value
[10] = growth inhibition, single agents and combos, UWB1.289, cell-based, BGB or cisplatin combos, synergistic combos for chromothripsis tumors (AID 1671456); conditions: UWB1.289 ovarian carcinoma cells, stronger effect = higher value;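 also: cells exposed to compound for four days; 0% = vehicle DMSO and 100% = killing by high DMSO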
[11] = growth inhibition, single agents and combos, LFS_MB_2R, cell-based, cisplatin combos, synergistic combos for chromothripsis tumors (AID 1671457); conditions: LFS_MB_2R medulloblastoma cells, stronger effect = higher value;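 also: cells exposed to compound for four days before readout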
[12] = growth inhibition, MDA-MB-436, cell-based, BGB or cisplatin combos, synergistic combos for chromothripsis tumors (AID 1671458; call rule not given here;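 also: cells exposed for 96 hours; 0% = vehicle DMSO and 100% = killing by high DMSO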); conditions: MDA-MB-436 breast carcinoma growth inhibition, drug combinations, stronger effect = higher value
[13] = UWB1.289_BRCA1 ovarian cancer growth, cell-based, BGB or cisplatin combinations (AID 1671459); conditions: UWB1.289 BRCA1 ovarian carcinoma, drug combinations, stronger effect = higher value
[14] = drug combination toxicity in non-malignant astrocytes – cell-based, BGB or cisplatin IC20 combos, cytotoxicity control for chromothriptic childhood tumor combination screen (AID 1671460); conditions: Human astrocytes, viability inhibition, drug combinations, at 0.5 µM, stronger effect = higher value;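 also: cells exposed to compounds for 96 hours before viability readout; 0% = vehicle and 100% = killing control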
[15] = BT084 cell growth, single and combined drugs, ICGC_MB145, cisplatin and BGB IC40 combos (AID 1671461); conditions: BT084 medulloblastoma cells, drug combinations, stronger effect = higher value;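 also: cells exposed to drugs for 96 hours; 0% = vehicle DMSO and 100% = high DMSO full killing control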
[16] = RCMB18 cell growth, single agent and combined, cisplatin and BGB IC40 combos (AID 1671462); conditions: RCMB18 medulloblastoma cells, stronger effect = higher value;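 also: cells exposed to compound for four days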
[17] = CRL1545 cell growth, single agent and combined, cisplatin and BGB IC20 combos (AID 1671464); conditions: CRL1545 osteosarcoma cells, stronger effect = higher value;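 also: cells exposed to compound for 96 hours before readout; 0% = vehicle DMSO and 100% = high DMSO killing control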
[18] = galactose survival enhancers in mitochondrial complex I cybrids – cell-based, galactose medium, ATP luminescence, primary screen (AID 1645843;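 active = z-score of at least 1.8 in each of two replicates, scored against plate mean and spread of sample wells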;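 also: positive z means more ATP and so rescue of galactose-driven cybrid death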); conditions: complex I mutant cybrid cells, 72 h, stronger effect = higher value
[19] = measured here: combination with BGB IC40, at 0.05 µM
[20] = measured here: with BGB IC20 combination, at 0.5 µM
[21] = measured here: with cisplatin IC20 combination, at 0.5 µM
[22] = measured here: combination with cisplatin, at 0.5 µM
[23] = measured here: combination with cisplatin, at 5 µM

Q: With `C[C@@H]1CC[C@@]2(OC1)O[C@H]1C[C@H]3[C@@H]4CC[C@H]5C[C@@H](O)CC[C@]5(C)[C@H]4CC(=O)[C@]3(C)[C@H]1[C@@H]2C` as the molecule, how does the luciferase signal [1] read?
A: Its luciferase signal is 52 AU (inactive).

Q: What does the source list for `O=C(O)P(=O)(O)O`?
A: remaining NAD [2]: 10 nM (inactive); luciferase signal [1]: 16 AU (inactive); inhibition ([3]; at 0.5 µM, stronger effect = higher value): -17.5% (inactive); inhibition ([3]; measured here: combination with BGB IC20, at 0.005 µM): -17.5%; inhibition ([3]; measured here: combination with BGB IC40, at 0.005 µM): -19.7%; inhibition [3, 19]: -16.3%; inhibition ([3]; measured here: combination with cisplatin, at 0.5 µM, stronger effect = higher value): -28.3%; inhibition ([3]; measured here: combination with cisplatin, at 5 µM, stronger effect = higher value): -12.6%; inhibition ([4]; BGB combo, at 5 µM): -58%; inhibition ([4]; at 0.5 µM): -36.9% (inactive); inhibition ([4]; cisplatin combo, at 5 µM): -60.9%; inhibition [4, 20]: -38.1%; inhibition [4, 21]: -23.4%; inhibition ([4]; single agent, at 5 µM): -52.1%; inhibition ([5]; BGB IC20 combo, at 0.005 µM): -19.7%; inhibition ([5]; BGB IC40 combo, at 0.005 µM): -25.3%; inhibition ([5]; BGB IC40 combo, at 0.05 µM): -29.6%; inhibition ([5]; at 0.5 µM): -22.4% (inactive); inhibition ([5]; cisplatin combo, at 0.05 µM): -29.6%; inhibition ([5]; cisplatin combo, at 0.5 µM): -36.7%; inhibition ([5]; cisplatin combo, at 5 µM): -14%; inhibition ([5]; measured here: 5 uM single agent, at 5 µM): -14.5%; inhibition ([6]; at 0.5 µM): -51.1% (inactive); inhibition [6, 19]: -50.8%; inhibition [6, 22]: -81.2%; inhibition [6, 23]: -40.9%; inhibition ([7]; at 0.5 µM): -23.4% (inactive); inhibition ([7]; measured here: with BGB IC20, at 0.5 µM): -66.1%; inhibition ([7]; measured here: with BGB IC20, at 5 µM): -35%; inhibition ([7]; measured here: with cisplatin IC20, at 0.5 µM): 20.5%; inhibition ([7]; measured here: with cisplatin IC20, at 5 µM): -22.8%; inhibition ([7]; single agent, at 5 µM): -25.8%; inhibition ([8]; at 0.5 µM): -107% (inactive); inhibition ([8]; measured here: combination with BGB at IC20, at 0.5 µM): -77.3%; inhibition ([8]; measured here: combination with cisplatin at IC20, at 0.5 µM): -148%; inhibition ([9]; at 0.5 µM): -14.1% (inactive); inhibition ([9]; measured here: combo with BGB at IC20, at 0.5 µM): -16%; inhibition ([9]; measured here: combo with cisplatin at IC20, at 0.5 µM): -17.1%; inhibition ([10]; at 0.5 µM): -11.3% (inactive); inhibition ([10]; measured here: inhibition with BGB combination, at 0.05 µM): -27.2%; inhibition ([10]; measured here: inhibition with cisplatin combination, at 0.05 µM): -24%; inhibition ([11]; at 0.5 µM): -19.3% (inactive); inhibition [11, 22]: -14.2%; inhibition [11, 23]: -18.5%; inhibition ([12]; at 0.5 µM): -30.5% (inactive); inhibition ([12]; measured here: BGB combination, at 0.5 µM): -34.2%; inhibition ([12]; measured here: BGB combination, at 5 µM): -30.6%; inhibition ([12]; measured here: cisplatin combination, at 0.5 µM): -45.7%; inhibition ([12]; measured here: cisplatin combination, at 5 µM): -24.2%; inhibition ([13]; BGB combination, concentration series, at 5 µM): -19.2%; inhibition ([13]; at 0.5 µM): -15.7% (inactive); inhibition ([13]; cisplatin combination, concentration series, at 5 µM): -10.9%; inhibition [14]: 0.14% (inactive); inhibition ([14]; measured here: combo with BGB IC20): 1.18%; inhibition ([14]; measured here: combo with cisplatin IC20): -8.98%; inhibition ([15]; at 0.5 µM): -21.4% (inactive); inhibition ([15]; cisplatin combination, at 0.5 µM): -13.9%; inhibition ([15]; cisplatin combination, at 5 µM): -72.5%; inhibition ([15]; measured here: BGB IC40 combination 0.05 uM, at 0.05 µM): 11.4%; inhibition ([15]; single agent, at 5 µM): -13.1%; inhibition ([16]; at 0.5 µM): -28.6% (inactive); inhibition ([16]; cisplatin combo, at 5 µM): -9.59%; inhibition ([16]; measured here: BGB IC40 combination, at 0.05 µM): -13.4%; inhibition [16, 22]: -44.4%; inhibition ([16]; single agent, at 5 µM): -27.5%; inhibition ([17]; at 0.5 µM): -83.7% (inactive); inhibition [17, 20]: -15.5%; inhibition [17, 21]: -118%; inhibition ([17]; single agent, at 0.05 µM): -51.7%; inhibition ([17]; single agent, at 5 µM): -82.1%

Q: With `CC1=NN(c2ccccc2)C(=O)C1` as the molecule, how does the remaining NAD [2] read?
A: The remaining NAD was 10 nM (inactive).

Q: And the z-score [18]?
A: Its z-score is 1.25 (inactive).
